Assay results taken from PubChem BioAssay (NCATS).
Inconclusive results are not listed. A number with no mark means an inactive call. Calls come from the whole dose curve; as a rule, active = well fitted cell-killing curve with a large enough effect; inconclusive = small, poorly fitted or top-dose-only effect; inactive = flat fitted curve, though single readings scatter.

assay: qHTS of pediatric cancer cell lines to identify multiple opportunities for drug repurposing: Primary screen for control Hh wild type fibroblast cells (AID 1347106); conditions: Hh wild-type fibroblast viability, CellTiter-Glo luminescence, 48 h; series mostly up to 46 µM; activity change, negative = cytotoxic: at the top concentration;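 note: a drop in luminescence marks cytotoxicity and a rise apparent proliferation; nearly all actives have a fitted effect of over 55% in size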
How it was run: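 Viability after 48 h compound treatment at 37C, 500-1,000 cells/well, read as ATP luminescence with CellTiter-Glo. Primary screens used 11-point (MIPE, 0.78 nM-46 µM) or 8-point (NPC, 0.59 nM-46 µM) final concentrations; follow-up screens used 11-point dilutions.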
% is set by controls: 0 for no effect and ±100 for the full control effect.

Row | Compound | activity change, negative = cytotoxic
1 | O=C(O)c1ccc(S(=O)(=O)N(Cl)Cl)cc1 | 0.605%
2 | CC(C)(C)NC[C@H](O)COc1cccc2c1CCCC2=O | 13.2%
3 | COc1cc(C(=S)N2CCOCC2)ccc1O | -6.73%
4 | CC(=O)OC[C@H]1O[C@@H](n2ncc(=O)[nH]c2=O)[C@H](OC(C)=O)[C@@H]1OC(C)=O | -6.32%
5 | O=C1C(CCS(=O)c2ccccc2)C(=O)N(c2ccccc2)N1c1ccccc1 (stereo not drawn) | 10.8%
6 | CCCCNc1ccc(C(=O)OCCOCCOCCOCCOCCOCCOCCOCCOCCOC)cc1 | 9.42%
7 | O[C@@H](c1cc(C(F)(F)F)nc2c(C(F)(F)F)cccc12)[C@H]1CCCCN1 | -14.7%
8 | CC[N+](C)(CC)CCOC(=O)C(O)(c1ccccc1)C1CCCCC1 (stereo not drawn) | -0.777%
9 | C/C=C/C=N/NC(=O)c1ccncc1 | 3.73%
10 | CCCCCCCCCCCCCCC[C@H](O)[C@@H](N)CO | -5.26%
11 | COc1cc(NS(=O)(=O)c2ccc(N)cc2)ncn1 | 1.63%
12 | O=C(Nc1cccc(C2=NCCN2)c1)Nc1cccc(C2=NCCN2)c1 | 0.637% [at 16.1 µM]
13 | CCN(CC)CCOc1ccc2c(c1)C(=O)c1cc(OCCN(CC)CC)ccc1-2 | 3.91%
14 | Nc1nc(N)c(-c2ccccc2)s1 | 12.3%
15 | COC(=O)C(c1ccccc1Cl)N1CCc2sccc2C1 (stereo not drawn) | 2.19%
16 | Cc1cccc(C)c1NC(=O)c1ccccc1C(=O)O | 11.4%
17 | COc1ccccc1N1CCN(CCCCNC(=O)c2ccc(-c3ccc(C(C)=O)cc3)cc2)CC1 | -7.63%

Row | Compound | activity change, negative = cytotoxic
18 | CC(=O)O[C@]1(C(C)=O)CC[C@H]2[C@@H]3C=C(Cl)C4=CC(=O)CC[C@]4(C)[C@H]3CC[C@@]21C | 10.5%
19 | O=C(O)CCc1nc2ccccc2[nH]1 | 20.1%
20 | Oc1ccc(Cl)cc1Cc1cc(Cl)ccc1O | -27.4%
21 | NCCNc1cccc2ccccc12 | 9.21%
22 | CCCN(CCC)S(=O)(=O)c1ccc(C(=O)O)cc1 | 0.0915%
23 | CC(=O)O[C@]1(C(C)=O)CC[C@H]2[C@@H]3C=C(C)C4=CC(=O)CC[C@]4(C)[C@H]3CC[C@@]21C | 4.97%
24 | O=C1c2cccc3c2[C@H](CCC3)CN1[C@@H]1CN2CCC1CC2 | 0.964%
25 | NC(=S)N/N=C/c1cccnc1 | 6.27%
26 | O=[N+]([O-])c1ccc(/C=N\O)o1 | 8.07%
27 | Cn1c(=O)c2[nH]c(Br)nc2n(C)c1=O | 7.08%
28 | CC[C@H](c1ccc(O)cc1)[C@@H](CC)c1ccc(O)cc1 | 7.02%
29 | CCN1CCCC(OC(=O)C(c2ccccc2)c2ccccc2)C1 (stereo not drawn) | 2.43%
30 | CCOc1ccc(NC(C)=O)cc1 | 1.81%
31 | CCCCCCCCNC(C)C(O)c1ccc(SC(C)C)cc1 (stereo not drawn) | 10.5%
32 | COc1ccc(C(=O)c2ccccc2)c(O)c1 | -8.23%
33 | CCOc1ccccc1C(N)=O | 18%
